Common to all, as to type: functional
The test system of test [1] is Plasmodium falciparum. Kind of test: GSK_TCMDC: Inhibition of Plasmodium falciparum 3D7 in whole red blood cells, using parasite LDH activity as an index of growth. Test compounds present at 2uM.
Test [2] deals with Plasmodium falciparum. Kind of test: GSK_TCMDC: Inhibition of Plasmodium falciparum Dd2 in whole red blood cells, using parasite LDH activity as an index of growth. Test compounds present at 2uM.
A further test relates to HepG2. Kind of test: GSK_TCMDC: Percent inhibition of human HepG2 cell line. Test compounds present at 10uM.

This passage reports Inhibition results from ChEMBL document CHEMBL1157539, “Thousands of chemical starting points for antimalarial lead identification” (Nature, 2010).

The term Inhibition denotes the share of the control response that was lost under treatment. Read a high Inhibition as strong suppression.

SMILES strings stand for the structures.

Regarding `CCCCCCNCCOc1ccc(-c2nc(-c3ccccc3)c(-c3ccccc3)[nH]2)cc1`, the Inhibition with Plasmodium falciparum [1] was found to be 98%; with Plasmodium falciparum [2], 39%; in the test with HepG2, 14%.

Regarding `Cc1cccc(-n2nc(C)c3c2NC(=O)CC3C(=O)c2ccc(Cl)s2)c1` (configuration not stated), the figures for the Inhibition in the test on Plasmodium falciparum [1], in the test on Plasmodium falciparum [2] and with HepG2 were 92%, 85% and 13%, respectively.

As for `O=C(/C=C/c1ccc(Cl)cc1)NCCCCCN1CCCN(C(=O)Nc2ccc(F)c(Cl)c2)CC1`, the Inhibition in the test with Plasmodium falciparum [1] came out at 94%; in the test with Plasmodium falciparum [2], 6%; in the test with HepG2, 29%.

In the case of `COc1ccc2c(C)cc(NCCCN(C)C)nc2c1.O=C(O)C(=O)O`, the figures for the Inhibition with Plasmodium falciparum [1], in the test on Plasmodium falciparum [2] and in the test on HepG2 were 95%, 19% and 10%, respectively.

Take `FC(F)(F)c1ccc2[nH]c(-c3cccc(-c4cccc(CNCc5cnn(-c6ccccc6)n5)c4)c3)nc2c1.O=C(O)C(F)(F)F`: the Inhibition in the test with Plasmodium falciparum [1] worked out at 100%; with Plasmodium falciparum [2] it was 28%; in the test on HepG2 it was 6%.

As to `CC1=C(C(=O)OCCOCc2ccccc2)C(c2ccccc2C(F)(F)F)C(C(=O)OCCOCc2ccccc2)=C(C)N1`, the Inhibition with Plasmodium falciparum [1] came out at 89%; with Plasmodium falciparum [2], 87%; in the test with HepG2 it was 0%.

In the case of `CCCC(C)NC(=O)c1cnn(-c2ccc(C(C)(C)C)cc2)c1OCc1ccc(Br)cc1` (configuration not stated), the Inhibition was found to be 84% in the test with Plasmodium falciparum [1], 64% in the test with Plasmodium falciparum [2] and 17% in the test on HepG2.

As to `C[C@@]12C[C@@H](Nc3nc(NCCc4ccc(O)cc4)nc(N4CCNCC4)n3)C[C@@H](C1)c1cccc(Cl)c1O2.O=C(O)C(F)(F)F`, the results for the Inhibition in the test with Plasmodium falciparum [1], in the test on Plasmodium falciparum [2] and with HepG2 were 100%, 47% and 92%, respectively.

`Cl.O=C(N[C@@H](Cc1ccccc1)[C@H](O)CNC1CCc2ccccc2C1)c1cc(C2CCCC2)cc(N2CCCC2=O)c1` (some centres not stated): the values for the Inhibition in the test on Plasmodium falciparum [1], in the test on Plasmodium falciparum [2] and in the test on HepG2 were 99%, 76% and 23%, respectively.

In the case of `CO/C(=C\C=C\c1cc2cc(Cl)c(Cl)cc2[nH]1)C(=O)NCCCN(C)CCN(C)c1ccccc1`, the Inhibition with Plasmodium falciparum [1] was 96%; in the test on Plasmodium falciparum [2], 59%; with HepG2, 38%.

In the case of `CCOc1c(CNCCCNc2cc(=O)c3ccccc3[nH]2)cc(I)cc1C(C)(C)C.Cl`, the figures for the Inhibition in the test on Plasmodium falciparum [1], in the test with Plasmodium falciparum [2] and in the test with HepG2 were 100%, 89% and 17%, respectively.

On to `Clc1cc(Cl)c2cc(CN[C@H]3CCC[C@@H]3CNc3nc4ccccc4[nH]3)[nH]c2c1`, for which the values for the Inhibition in the test with Plasmodium falciparum [1], with Plasmodium falciparum [2] and in the test with HepG2 were 99%, 58% and 85%, respectively.

Turning to `O=C(NCC1CCC(C(=O)NC2CCCc3ccccc32)CC1)c1ccc(O)c(-c2ccc(Cl)c(Cl)c2)c1` (configuration not stated), the Inhibition with Plasmodium falciparum [1] was 93%; in the test with Plasmodium falciparum [2] it was 86%; in the test with HepG2, 0%.

On to `COc1cc(Nc2ccnc3ccc(C(C)(C)C)cc23)cc(OC)c1OC`, for which the Inhibition in the test on Plasmodium falciparum [1] was found to be 100%; in the test with Plasmodium falciparum [2] it was 80%; in the test with HepG2, 12%.

Take `CO/C(=C\C=C\c1cc2cc(Cl)c(Cl)cc2[nH]1)C(=O)NCCCN1CCN(c2cccc(CCCO)c2)CC1`: the Inhibition is given as 90% in the test with Plasmodium falciparum [1], 36% in the test with Plasmodium falciparum [2] and 66% in the test on HepG2.

With `Cc1cccc2nc(-c3ccc(-c4ccc(NC(=O)CN5CCN(C)CC5)cc4)s3)[nH]c12`, the Inhibition in the test on Plasmodium falciparum [1] was 95%; with Plasmodium falciparum [2], 86%; with HepG2, 56%.

`CC(=O)Nc1ccc(CN2CCc3ccc(NS(=O)(=O)c4cccc(OCc5ccc(Cl)cc5)c4)cc3CC2)s1`: the values for the Inhibition in the test with Plasmodium falciparum [1], with Plasmodium falciparum [2] and with HepG2 were 93%, 7% and 23%, respectively.

In the case of `N#Cc1cccc(Nc2nccc(Nc3ccc(Oc4ccccc4)cc3)n2)c1`, the Inhibition came to 94% in the test on Plasmodium falciparum [1], 17% in the test on Plasmodium falciparum [2] and 12% with HepG2.

For the compound `Cn1nc(-c2cccc(CNCc3ccccc3)c2)c2cnc(NC3CCCC3)nc21`, the values for the Inhibition in the test on Plasmodium falciparum [1], in the test with Plasmodium falciparum [2] and in the test with HepG2 were 85%, 11% and 5%, respectively.

On to `Cc1cc(Nc2ccccc2)nc(Nc2ccccc2C)n1.Cl`, for which the Inhibition with Plasmodium falciparum [1] is 85%; in the test on Plasmodium falciparum [2], 27%; in the test on HepG2, 8%.

`Cc1nc2ccc3ccc(CNc4ccc(C(=O)CC(CCC(=O)O)C(=O)O)cc4)cc3c2c(=O)[nH]1.[Cl-].[Na+]` (configuration not stated): the Inhibition in the test on Plasmodium falciparum [1] is 95%; with Plasmodium falciparum [2] it was 96%; with HepG2, 51%.

For the compound `COc1ccc(CNC2CCN(C)CC2)cc1-c1ccc(S(=O)(=O)NCc2ccccc2)s1.O=C(O)C(F)(F)F`, the Inhibition in the test with Plasmodium falciparum [1] was 100%; in the test on Plasmodium falciparum [2], 100%; in the test on HepG2, 62%.

`CC(C)(C)N1CCC(N(Cc2ccc(-c3ccc(C(F)(F)F)cc3)cc2)C(=O)Cn2c(CCc3cccc(F)c3F)cc(=O)c3ccccc32)CC1.O=C(O)C(O)C(O)C(=O)O`: the values for the Inhibition in the test with Plasmodium falciparum [1], in the test with Plasmodium falciparum [2] and in the test with HepG2 were 100%, 97% and 100%, respectively.

Take `Cc1cccc2nc(-c3cccc(-c4ccc(NC(=O)Nc5ccsc5)cc4)c3)[nH]c12`: the results for the Inhibition with Plasmodium falciparum [1], in the test on Plasmodium falciparum [2] and in the test on HepG2 were 100%, 99% and 27%, respectively.

For the compound `Cl.Oc1ccc(Cc2cc(Oc3c(I)cc(CCc4ncc[nH]4)cc3I)ccc2O)cc1`, the Inhibition in the test with Plasmodium falciparum [1] was determined as 100%; in the test with Plasmodium falciparum [2], 32%; in the test with HepG2 it was 10%.

`O=C(O)C(F)(F)F.c1ccc(CN2CCC(NCc3ccc(-c4ccc(CNCc5cccnc5)cn4)cc3)CC2)cc1`: the Inhibition was found to be 97% in the test with Plasmodium falciparum [1], 13% in the test with Plasmodium falciparum [2] and 0% in the test on HepG2.

`CCn1ccc2c3c(N)nc(N)nc3ccc21`: the figures for the Inhibition with Plasmodium falciparum [1], in the test with Plasmodium falciparum [2] and in the test on HepG2 were 99%, 2% and 61%, respectively.

As to `O=C(Nc1ccc(C(=O)Oc2cccc3ccccc23)cc1)N[C@@H](Cc1ccc(O)cc1)C(=O)NC1CCN(Cc2ccc(O)cc2)C1.O=C(O)C(F)(F)F` (some centres not stated), the Inhibition in the test on Plasmodium falciparum [1] came to 87%; in the test with Plasmodium falciparum [2] it was 0%; in the test on HepG2, 0%.

For `CCc1c(CCNCCCCCCNCCc2ccc(OC)c(OC)c2CC)ccc(OC)c1OC.Cl`, the Inhibition is 100% in the test with Plasmodium falciparum [1], 1% with Plasmodium falciparum [2] and 58% with HepG2.
